The target in assay [1] is Cellular tumor antigen p53 (Homo sapiens) (UniProt P04637). The assay can be described thus: TOX21_p53_BLA_p2_ratio: Tox21 HCT-116 p53 Agonism Beta-lactamase Assay, Ratio, Phase 2 (AID 2283592). The method, boiled down: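 Ratio endpoint: beta-lactamase cleavage of CCF4-AM, blue (460 nm) over green (530 nm). HCT116 reporter line; 16 h treatment, 37C; substrate 2 h RT.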

A short description of assay [2]: TOX21_p53_BLA_p3_viability: Viability Assessment in the Tox21 HCT-116 p53 Agonism Beta-lactamase Assay, Phase 3 (AID 2283593).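 Note: cells exposed to compound for 16 h before reading.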 An outline of the steps: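 HCT-116 cells (4000/well) rested 5 h at 37C, then got DMSO compounds by pin tool (217-fold dilution) for 16 h at 37C, 5% CO2. After the bla read, CellTiter-Glo was added and luminescence read at 30 min, room temperature.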

The target of assay [3] is Cellular tumor antigen p53 (Homo sapiens) (UniProt P04637). The assay can be described thus: TOX21_p53_BLA_p3_ratio: Tox21 HCT-116 p53 Agonism Beta-lactamase Assay, Ratio, Phase 3 (AID 2283596). An outline of the steps:
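Cells were seeded at 4000/well, rested 5 h at 37C, then dosed with DMSO compound solutions (217-fold dilution) for 16 h. CCF4-AM substrate was loaded for 2 h at room temperature, and the 460/530 nm emission ratio was fitted for gain of signal versus DMSO.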

A short description of assay [4]: TOX21_p53_BLA_p4_viability: Viability Assessment in the Tox21 HCT-116 p53 Agonism Beta-lactamase Assay, Phase 4 (AID 2283597).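 Note: hits lower the luminescence signal meaning cytotoxicity.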 The method, boiled down:
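Cytotoxicity was inferred from loss of CellTiter-Glo luminescence. HCT116 cells had been dosed with compounds after 5 h plating, incubated 16 h at 37C and 5% CO2, and exposed to the CCF4-AM substrate for 2 h.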

The target in assay [5] is Cellular tumor antigen p53 (Homo sapiens) (UniProt P04637). In words: TOX21_p53_BLA_p5_ratio: Tox21 HCT-116 p53 Agonism Beta-lactamase Assay, Ratio, Phase 5 (AID 2283599). The method, boiled down: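 HCT-116 cells carrying a p53-inducible beta-lactamase reporter were seeded at 4000 cells/well and dosed after 5 h with compound in DMSO (217-fold dilution). After 16 h at 37C, CCF4-AM substrate was added for 2 h, and the 460/530 nm emission ratio was scored as gain-of-signal versus DMSO.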

Assay [6] in a line: TOX21_p53_BLA_p5_viability: Viability Assessment in the Tox21 HCT-116 p53 Agonism Beta-lactamase Assay, Phase 5 (AID 2283600). The method, boiled down: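 Luciferase-coupled ATP quantitation of cells treated for 16 h (37C, 5% CO2) with test chemicals delivered in DMSO via a 217-fold dilution; 4000 cells/well; reagent incubated 30 min at room temperature before luminescence reading.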

The target in assay [7] is Cellular tumor antigen p53 (Homo sapiens) (UniProt P04637). The assay can be described thus: TOX21_p53_BLA_p4_ratio: Tox21 HCT-116 p53 Agonism Beta-lactamase Assay, Ratio, Phase 4 (AID 2283601). The method, boiled down:
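HCT116 cells carrying an inducible beta-lactamase reporter were plated at 4000 cells/well, rested 5 h, then exposed to compounds in DMSO (217-fold dilution) for 16 h at 37C. CCF4-AM substrate was loaded 2 h at room temperature; 460/530 nm emission ratio scored gain-of-signal versus DMSO.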

Assay [8] in a line: CCTE_Harrill_HTTr_Viability_MCF7: CCTE's 6-hour Cell Viability Assessment for the High-Throughput Transcriptomics (HTTr) Platform, in MCF-7 cells cultured in DMEM + 10% fetal bovine serum, Harrill Lab (AID 2284010; active = hit-call score of the fitted dose curve at least 0.9, where 1 is the maximum; inactive = score below 0.9). The method, boiled down: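 Propidium iodide exclusion, imaged by high-content analysis, gauged viability after a six-hour exposure across eight concentrations. Cells were MCF-7 grown in DMEM with 10% fetal bovine serum; fits run in both directions against DMSO.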

A short description of assay [9]: CCTE_Harrill_HTTr_Apoptosis_MCF7: CCTE's 6-hour Apoptosis Assessment for the High-Throughput Transcriptomics (HTTr) Platform, in MCF-7 cells cultured in DMEM + 10% fetal bovine serum, Harrill Lab (AID 2284011; active = hit-call score of the fitted dose curve at least 0.9, where 1 is the maximum; inactive = score below 0.9). An outline of the steps:
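MCF-7 cells in DMEM + 10% fetal bovine serum were exposed to chemicals for 6 hours over an eight-point dilution series. Caspase-3/7 activation was imaged by high content imaging with CellEvent Caspase 3/7 Green; bidirectional fitting used DMSO as baseline.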

A short description of assay [10]: CCTE_Harrill_HTTr_CellCount_MCF7: CCTE's Cell Proliferation Assessment for the High-Throughput Transcriptomics (HTTr) Platform, Harrill Lab (AID 2284012).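 Note: cells exposed to compound for six hours; intended direction is loss of nuclei count meaning fewer cells.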 The method, boiled down:
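Cell count from high-content imaging of Hoechst-labeled nuclei serves as viability/growth readout. Chemicals were applied to MCF-7 cells in eight concentrations for six hours, with fitting in both directions relative to DMSO.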

SMILES strings stand for the structures. Records with an inconclusive call do not appear. Activity calls are given as the source filed them. Rule for the calls, unless noted: active = hit-call score of the fitted dose curve at least 0.9, where 1 is the maximum; inconclusive = response in the unintended direction; inactive = score below 0.9.

Chain of Cellular tumor antigen p53 (Homo sapiens) (P04637 whole entry, looked up): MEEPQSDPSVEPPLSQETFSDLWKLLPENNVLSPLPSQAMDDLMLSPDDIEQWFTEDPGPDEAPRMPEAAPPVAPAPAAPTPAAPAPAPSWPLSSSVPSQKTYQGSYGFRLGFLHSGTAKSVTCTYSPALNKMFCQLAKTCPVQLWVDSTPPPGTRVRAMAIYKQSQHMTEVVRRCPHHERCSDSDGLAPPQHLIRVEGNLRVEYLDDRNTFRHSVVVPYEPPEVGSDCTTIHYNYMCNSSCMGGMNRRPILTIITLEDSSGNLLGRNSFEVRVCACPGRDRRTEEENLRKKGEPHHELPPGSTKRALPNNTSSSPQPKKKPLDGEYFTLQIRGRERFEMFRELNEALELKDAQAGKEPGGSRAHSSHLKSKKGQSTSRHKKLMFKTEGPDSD

For orientation: AC50 means the midpoint of the concentration-response curve, whichever way the signal moves. `O=C(NN=Cc1ccc([N+](=O)[O-])o1)c1ccc(O)cc1`: the AC50 is 10200 nM (active) in assay [1], 16200 nM (active) in assay [3] and 15500 nM (active) in assay [5]. Moreover, the result in [2], in [4], in assay [6] and in assay [7] was inactive.

For `O=C(O)c1cc(=O)c2c(OCC(O)COc3cccc4oc(C(=O)O)cc(=O)c34)cccc2o1`, the outcome in assay [1], in assay [2], in [3], in assay [4], in assay [5] and in assay [6] was inactive. The outcome in assay [7], in assay [8], in assay [9] and in assay [10] was inactive.

For `Cc1c(N)nc(C(CC(N)=O)NCC(N)C(N)=O)nc1C(=O)NC(C(=O)NC(C)C(O)C(C)C(=O)NC(C(=O)NCCc1nc(-c2nc(C(=O)NCCCN[C@@H](C)c3ccccc3)cs2)cs1)C(C)O)C(O[C@@H]1O[C@@H](CO)[C@@H](O)[C@H](O)[C@@H]1O[C@H]1O[C@H](CO)[C@@H](O)[C@H](OC(N)=O)[C@@H]1O)c1cnc[nH]1` (some centres not stated), the half-maximal activity concentration (AC50) in [1] is 286 nM (active); in assay [3], 301 nM (active); in assay [5] it was 430 nM (active); in assay [7], 193 nM (active). In addition, the call in [2], in [4] and in [6] was inactive.

For the compound `CCOC(=O)CS`, the outcome in assay [1], in assay [2], in [3], in assay [4], in assay [5] and in assay [6] was inactive. Moreover, the result in [7] was inactive.

With `O=S(O)CO`, the outcome in [1], in [2], in assay [3], in [4], in assay [5] and in [7] was inactive.

The record behind these values is PubChem BioAssay (EPA / NIEHS).
